Binding signal data for 175 sequences are collected here from PMC6212790, “How bacterial xenogeneic silencer rok distinguishes foreign from self DNA in its resident genome”.

Over roughly 33,000 sequences, “e-score” has its median near -0.037; the highest 2% begin near 0.34. The full list was thinned out, with the highest values kept by preference.

This experiment concerns the target T1, GST-Rok (full length) (Bacillus subtilis subsp. subtilis str. …, UniProt O34857 1-191).
T1 sequence: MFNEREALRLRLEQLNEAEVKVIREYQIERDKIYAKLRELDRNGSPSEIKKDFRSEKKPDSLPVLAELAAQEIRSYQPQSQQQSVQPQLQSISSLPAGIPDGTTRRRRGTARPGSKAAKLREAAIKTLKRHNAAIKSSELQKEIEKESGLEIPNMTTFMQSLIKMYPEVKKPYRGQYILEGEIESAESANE
Nature of the experiment: protein binding microarray; Rok is a gene silencer of Bacillus subtilis; high values mean tight binding. Particulars: protein: recombinant; tags: GST (pTH5325, pDEST15-Magic modified); dsDNA, one strand shown. The essentials:
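Every oligonucleotide joins a 25-mer constant primer to a 35-mer variable part drawn from a de Bruijn sequence of order 10, so each non-palindromic 8-mer appears at least 32 times and each palindromic 8-mer 16 times. The preference for every 8-mer is reported as a unitless, rank-based enrichment score (E-score). This score spans 0.5 for the most favored 8-mer to −0.5 for the most disfavored.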
For the sequence CTCCATAC, the binding signal is 0.166 E-score.
As to GACGTAGC, the binding signal was found to be 0.0184 E-score.
GTAATTAC: the binding signal came out at 0.421 E-score.
GCGGTAGA: the binding signal amounted to 0.337 E-score.
The value for TAATTCAA was 0.105 E-score; that for ATATCCTA was 0.36 E-score; that for AATACAAA was 0.206 E-score.
Regarding CGCTATCA, the binding signal was 0.0965 E-score.
With AACTAATC, the binding signal came out at 0.158 E-score.
The value for GTTGGTTA was 0.26 E-score; that for GCTATCAC was 0.244 E-score; that for ATGTAAAC was 0.0692 E-score.
As for ACATATTG, the binding signal came out at 0.148 E-score.
With GACTACAA, the binding signal turned out to be 0.12 E-score.
With AATAGAAA, the binding signal was found to be 0.371 E-score.
In the case of CATACTCC, the binding signal came out at -0.0183 E-score.
For GTATACCA, the binding signal came out at 0.311 E-score.
Turning to ACCAACAA, the binding signal was found to be -0.105 E-score.
ACCTTACT: the binding signal amounted to 0.101 E-score.
Turning to AATATAAA, the binding signal was 0.266 E-score.
The value for GCACTTAC was -0.0436 E-score; that for CCGAATAG was -0.00823 E-score.
With CATTTCGG, the binding signal is 0.0631 E-score.
As for ATCTTTCG, the binding signal is 0.109 E-score.
For ACGGAGCG, the binding signal stood at -0.13 E-score.
For CATACATC, the binding signal came to 0.158 E-score.
Turning to AATCTAGT, the binding signal was determined as 0.377 E-score.
On to GGAGTAAA, for which the binding signal was -0.112 E-score.
Consider AAATTCGT, for which the binding signal turned out to be 0.226 E-score.
As for ACCGGCAT, the binding signal came to -0.0275 E-score.
As to AGATGTAC, the binding signal worked out at 0.315 E-score.
In the case of AGTACTCA it was 0.0122 E-score; in that of AACCTCAC, -0.146 E-score.
For the sequence TATGTCGA, the binding signal was found to be 0.132 E-score.
As to CATTGTTC, the binding signal is 0.00988 E-score.
Turning to ATCTTTAA, the binding signal was found to be 0.0286 E-score.
In the case of AAGTACTC, the binding signal was 0.165 E-score.
Regarding AATCTCCG, the binding signal is 0.0469 E-score.
In the case of ATCCTTCC it was -0.158 E-score; in that of AGTATAAA, 0.278 E-score.
With ATAATGTA, the binding signal stood at 0.4 E-score.
The value for CTCTACAC was 0.0962 E-score; that for CTAGTATA was 0.409 E-score; that for CTATAAGC was 0.113 E-score.
With ATACCTAC, the binding signal turned out to be 0.351 E-score.
CTGGTATA: the binding signal was 0.303 E-score.
As for ACGAAACT, the binding signal stood at 0.337 E-score.
For the sequence CACATATA, the binding signal is 0.261 E-score.
In the case of GCTAGTGA it was 0.0873 E-score.
Regarding CAGAACTA, the binding signal turned out to be 0.301 E-score.
Consider CCTGTAAG, for which the binding signal was -0.159 E-score.
AGTTTGAC: the binding signal is -0.0534 E-score.
In the case of ATATATTC it was 0.34 E-score; in that of ACTATAGC, 0.164 E-score; in that of ACAAATAC, 0.249 E-score.
Take AACTACCG: the binding signal was 0.417 E-score.
In the case of AAAATATC, the binding signal was determined as 0.275 E-score.
In the case of AAAAACTC it was 0.0197 E-score.
The value for CGGCGAAG was 0.0313 E-score; that for GTATTAAA was 0.109 E-score.
The value for AATTTTCG was 0.139 E-score; that for GCGCATAC was 0.0802 E-score; that for AAACTAAA was 0.324 E-score.
On to ACTGTTCT, for which the binding signal is 0.0222 E-score.
The value for ATAGAAAT was 0.337 E-score; that for AAGGTAGC was 0.133 E-score; that for CTAGAAAA was 0.291 E-score.
Turning to AGGCACTG, the binding signal amounted to -0.0252 E-score.
In the case of ATTTTTGA, the binding signal is 0.0221 E-score.
Consider CCATAAAC, for which the binding signal worked out at -0.00276 E-score.
For the sequence ACAAGGAA, the binding signal is -0.0483 E-score.
As for GATTCACA, the binding signal is 0.0605 E-score.
CAGCTAGA: the binding signal was determined as 0.0847 E-score.
Turning to CCTACTAC, the binding signal is 0.258 E-score.
On to CCAGTATA, for which the binding signal is 0.235 E-score.
In the case of CATTCTTC it was 0.0507 E-score; in that of CCTAGCTA, 0.107 E-score.
Regarding CGCGCTGA, the binding signal came out at 0.105 E-score.
As for GTAATTAA, the binding signal is 0.181 E-score.
Turning to ATGTAAAA, the binding signal amounted to 0.295 E-score.
As for ATATTCAT, the binding signal was determined as 0.319 E-score.
For the sequence ATATGTAG, the binding signal was determined as 0.391 E-score.
On to AACTAGCG, for which the binding signal was 0.241 E-score.
Turning to ACATACTA, the binding signal was 0.361 E-score.
As for ATTACCTC, the binding signal turned out to be 0.167 E-score.
Consider CTATCCTA, for which the binding signal is 0.0781 E-score.
TACTACCA: the binding signal was 0.386 E-score.
Take AGTTCTAA: the binding signal was 0.15 E-score.
With TACTATCA, the binding signal is 0.35 E-score.
AATAACTA: the binding signal was 0.341 E-score.
In the case of ATGGTGAG it was -0.0135 E-score; in that of GTTTTATA, 0.141 E-score.
On to AAGGTAGT, for which the binding signal stood at 0.354 E-score.
For GCAACTAC, the binding signal is 0.308 E-score.
With CATGGTAG, the binding signal is 0.168 E-score.
As for GCTAGTAA, the binding signal came to 0.294 E-score.
Consider ATAGTTGA, for which the binding signal worked out at 0.228 E-score.
Consider AGGTCACT, for which the binding signal was -0.137 E-score.
In the case of CTAGGAAC, the binding signal was found to be -0.0546 E-score.
With CATAGCCG, the binding signal stood at -0.0675 E-score.
The value for ACTAGTAG was 0.426 E-score; that for TAAACTAA was 0.288 E-score; that for ATTTTTAA was -0.0198 E-score.
For the sequence ATAATTAC, the binding signal turned out to be 0.385 E-score.
In the case of GGTACATA it was 0.196 E-score; in that of ATATGGAG, 0.202 E-score; in that of ACCGGACT, -0.00817 E-score.
ACTCGCAC: the binding signal turned out to be -0.112 E-score.
Consider CAGCTACA, for which the binding signal is 0.0906 E-score.
For the sequence GTTGATCA, the binding signal is -0.00765 E-score.
GAAGAAAA: the binding signal is -0.0942 E-score.
With AATACATT, the binding signal was 0.252 E-score.
As for AAATGCTC, the binding signal turned out to be -0.142 E-score.
For the sequence CCCGGTAG, the binding signal worked out at -0.134 E-score.
Consider GAAATCTC, for which the binding signal came to 0.209 E-score.
In the case of TAGTATAA it was 0.404 E-score; in that of CGTAGCGA, 0.0631 E-score; in that of CAATAGTG, 0.287 E-score.
For TACCGAAA, the binding signal is 0.225 E-score.
Turning to ACTTTTAA, the binding signal came to 0.158 E-score.
With ATTAAATG, the binding signal worked out at 0.0625 E-score.
Regarding CGCAACTC, the binding signal was -0.103 E-score.
Consider CACGTCAA, for which the binding signal was 0.00857 E-score.
As for ATTTATAG, the binding signal was found to be 0.398 E-score.
In the case of CAAAATAA it was 0.0897 E-score; in that of AGCCGTGC, -0.157 E-score; in that of TACGACCA, -0.0634 E-score.
As for AGTATTAT, the binding signal came out at 0.358 E-score.
Regarding ATCTACAA, the binding signal was 0.276 E-score.
Regarding TCGGTAGA, the binding signal came to 0.231 E-score.
With AGAACATG, the binding signal is 0.223 E-score.
With ATATATAA, the binding signal was determined as 0.435 E-score.
For the sequence CATCGTAA, the binding signal is 0.169 E-score.
Turning to CCATCTAG, the binding signal was -0.0113 E-score.
Take ATTTAGTA: the binding signal came out at 0.363 E-score.
As for ATTAACTA, the binding signal turned out to be 0.398 E-score.
On to CCCAGCGC, for which the binding signal turned out to be -0.157 E-score.
With AAACATTT, the binding signal worked out at 0.0971 E-score.
CTGGTAAC: the binding signal is 0.176 E-score.
In the case of AATCTATA, the binding signal was 0.384 E-score.
For the sequence GTATATAA, the binding signal was 0.278 E-score.
On to AGCTAGAT, for which the binding signal worked out at 0.215 E-score.
As for AAGGCGGT, the binding signal worked out at -0.0994 E-score.
ACTAGCTA: the binding signal worked out at 0.347 E-score.
On to ATAAAATA, for which the binding signal stood at 0.426 E-score.
AGACTATA: the binding signal is 0.286 E-score.
In the case of CAAGCGTA it was -0.175 E-score; in that of AAAATAGT, 0.407 E-score; in that of GTAATGGA, 0.266 E-score.
On to AAACATAT, for which the binding signal was 0.316 E-score.
On to CTAAATAC, for which the binding signal came to 0.351 E-score.
On to AATACTCT, for which the binding signal is 0.11 E-score.
For the sequence ATAGTTAC, the binding signal came to 0.349 E-score.
Regarding AGTAGTAA, the binding signal came out at 0.384 E-score.
The value for ACGTTGGA was -0.0982 E-score; that for GAAATAAA was 0.221 E-score; that for TACTAGAA was 0.375 E-score.
For the sequence CATAGTAA, the binding signal worked out at 0.271 E-score.
On to CAGAAGCG, for which the binding signal came out at -0.142 E-score.
For the sequence CGAAATTA, the binding signal was 0.269 E-score.
As to CAAACTAC, the binding signal amounted to 0.43 E-score.
In the case of TAATAGGA it was 0.202 E-score; in that of GAATGGTA, 0.317 E-score; in that of AGCTATAG, 0.283 E-score.
On to ATCGTTTA, for which the binding signal stood at -0.0103 E-score.
Turning to GTAATTTA, the binding signal worked out at 0.355 E-score.
For the sequence AACAACTT, the binding signal was determined as 0.174 E-score.
Turning to ATAATATA, the binding signal amounted to 0.453 E-score.
Consider CTACATTA, for which the binding signal came to 0.355 E-score.
As to ATAATTAT, the binding signal came out at 0.268 E-score.
As for ATATTTGC, the binding signal stood at 0.285 E-score.
As to GGTATAGA, the binding signal came out at 0.222 E-score.
The value for CGCGTCCA was -0.16 E-score.
Take TCGAATCA: the binding signal came out at -0.0502 E-score.
The value for TAATACTA was 0.419 E-score.
